Measurements taken from PubChem BioAssay (NCI).
This is part of a sample that, as a whole, favours compounds with a hit. Of some 79,000 tested, about 15% had one in any assay. The source made the active and inactive calls. Rule as the data show it: active = growth inhibition above about 70%; inactive = the rest.

Tests used:
[1] = NCI Yeast Anticancer Drug Screen. Data for the rad52 strain (AID 147);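 also: 0% = growth of vehicle-treated control cultures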; details: S. cerevisiae rad52 mutant growth inhibition, hits give high values
In short: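 Measured: yeast growth inhibition. System: strain with a defined DNA damage repair alteration. Reference: vehicle-treated control cultures.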

[2] = NCI Yeast Anticancer Drug Screen. Data for the wt1 strain (AID 149);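 also: 0% = growth of vehicle-treated wt1 cultures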; details: S. cerevisiae wt1 strain (SPY 50644) growth inhibition, hits give high values
In short: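 Measured: growth of wt1 yeast under compound versus vehicle treatment, reported as inhibition.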

[3] = NCI Yeast Anticancer Drug Screen. Data for the rad50EPP+ strain (AID 151);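 also: 0% = growth of vehicle-treated control cultures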; details: S. cerevisiae rad50 mutant strain, hits give high values
In short: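 One strain with a rad50 alteration (rad50EPP+) was compound-treated, its growth then compared to that of vehicle controls.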

[4] = NCI Yeast Anticancer Drug Screen. Data for the mgt1 strain (AID 153); details: S. cerevisiae mgt1 mutant growth inhibition, hits give high values
In short: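 After exposure of the mgt1 yeast mutant to compound, growth was measured and reported as inhibition compared with vehicle controls.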

[5] = NCI Yeast Anticancer Drug Screen. Data for the rad50 strain (AID 155);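 also: 0% = growth of vehicle-only cultures of the same strain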; details: S. cerevisiae rad50 strain growth inhibition, hits give high values
In short: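 Growth of the mutant yeast was measured after compound exposure and referenced to vehicle-treated cultures.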

[6] = NCI Yeast Anticancer Drug Screen. Data for the mec2-1 strain (AID 157); details: S. cerevisiae mec2-1 strain, hits give high values
In short: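 Test agents were screened against the mec2-1 yeast strain, with defined DNA repair or cell cycle alteration. Growth was scored as inhibition against vehicle-only controls.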

[7] = NCI Yeast Anticancer Drug Screen. Data for the rad14 strain (AID 159);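 also: 0% = growth of vehicle-treated control cultures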; details: S. cerevisiae rad14 strain growth inhibition, hits give high values
In short: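 Here, inhibition of yeast growth was measured after compound exposure, using a strain with a genetic defect in DNA damage repair and vehicle-treated cultures as the reference.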

[8] = NCI Yeast Anticancer Drug Screen. Data for the sgs1 mgt1 strain (AID 161);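 also: 0% = growth of cultures given vehicle only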; details: S. cerevisiae sgs1 mgt1 strain, hits give high values
In short: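 Mutant yeast exposed to compound; growth scored against vehicle-only wells.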

[9] = NCI Yeast Anticancer Drug Screen. Data for the CLN2oe strain (AID 163);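 also: 0% = growth of vehicle-only control cultures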; details: S. cerevisiae CLN2oe strain, hits give high values
In short: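 Here, growth inhibition in a cell-cycle-altered yeast strain after compound exposure was quantified against vehicle control growth.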

[10] = NCI Yeast Anticancer Drug Screen. Data for the cln2 rad14 strain (AID 165);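 also: 0% = growth equal to vehicle treated cultures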; details: S. cerevisiae cln2 rad14 strain, hits give high values
In short: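 Growth of compound-exposed yeast (cln2 rad14 genotype) measured and expressed as inhibition relative to vehicle.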

[11] = NCI Yeast Anticancer Drug Screen. Data for the bub3 strain (AID 167); details: S. cerevisiae bub3 mutant strain, hits give high values
In short: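 Whole-cell yeast assay. The mutant strain was incubated with compounds, and growth inhibition was determined by comparison with vehicle-treated cells.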

[12] = NCI Yeast Anticancer Drug Screen. Data for the wt2 strain (AID 169);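 also: 0% = growth of vehicle-treated yeast cultures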; details: S. cerevisiae wt2 strain growth inhibition, hits give high values
In short: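 Genetically defined yeast strains from a DNA-repair/cell-cycle panel were used. Compound-exposed yeast growth was measured, and the inhibition was calculated relative to vehicle treatment.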

[13] = NCI Yeast Anticancer Drug Screen. Data for the mlh1 strain (AID 171);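 also: 0% = growth of vehicle-treated control cultures of the same strain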; details: S. cerevisiae mlh1 strain growth inhibition, hits give high values
In short: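 Here the genetically defined yeast mutant is grown with each compound, and the extent to which its growth falls below that of vehicle-exposed cells is reported.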

[14] = NCI Yeast Anticancer Drug Screen. Data for the sgs1 strain (AID 173);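 also: 0% = growth of vehicle-only control cultures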; details: S. cerevisiae sgs1 mutant, hits give high values
In short: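 Relative growth inhibition, referenced to vehicle, was determined in a yeast strain with a defined alteration affecting DNA damage repair or cell cycle control after compound exposure.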

[15] = NCI Yeast Anticancer Drug Screen. Data for the mlh1 rad18 strain (AID 175); details: S. cerevisiae mlh1 rad18 strain growth inhibition, hits give high values
In short: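 In this whole-cell yeast screen, a strain with altered DNA damage repair is challenged with compound, and its growth is measured against matched vehicle-treated controls.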

[16] = NCI Yeast Anticancer Drug Screen. Data for the rad18 strain (AID 177); details: S. cerevisiae rad18 mutant growth inhibition, hits give high values
In short: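 Screen uses a yeast strain with a defined lesion in DNA damage repair; compound effect is read as loss of growth compared to untreated vehicle cultures.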

[17] = at 5.0 µM (retest, dose inferred, filed as 0.5)
[18] = at 50.0 µM (retest, dose inferred, filed as 5.0)

Measured: growth inhibition

Cc1nc2ccccc2cc1C[N+]12CN3CN(CN(C3)C1)C2
active: [1]; at 100.0 µM 90% | [3]; at 100.0 µM 85% | [5]; at 50.0 µM 84% | [5]; at 100.0 µM 85% | [14]; at 100.0 µM 80% | [16]; at 100.0 µM 83%
inactive: [1]; at 1.2 µM 1% | [1]; at 3.7 µM 3% | [1]; at 11.0 µM 6% | [1]; at 33.0 µM 29% | [2]; at 1.2 µM 0% | [2]; at 3.7 µM -2% | [2]; at 11.0 µM 0% | [2]; at 33.0 µM 3% | [2]; at 100.0 µM 20% | [3]; at 1.2 µM 0% | [3]; at 3.7 µM 1% | [3]; at 11.0 µM 1% | [3]; at 33.0 µM 21% | [4]; at 1.2 µM 2% | [4]; at 3.7 µM 5% | [4]; at 11.0 µM 4% | [4]; at 33.0 µM 6% | [4]; at 100.0 µM 36% | [5]; at 1.2 µM 1% | [5]; at 3.7 µM 9% | [5]; [17] -7% | [5]; at 11.0 µM 7% | [5]; at 33.0 µM 25% | [5]; [18] 55% | [6]; at 1.2 µM 2% | [6]; at 3.7 µM 4% | [6]; [17] -2% | [6]; at 11.0 µM 5% | [6]; at 33.0 µM 10% | [6]; [18] 28% | [6]; at 50.0 µM 25.1% | [6]; at 100.0 µM 32% | [7]; at 1.2 µM -2% | [7]; at 3.7 µM 6% | [7]; at 11.0 µM 3% | [7]; at 33.0 µM 11% | [7]; at 100.0 µM 47% | [8]; [17] -6% | [8]; [18] 27% | [8]; at 50.0 µM 47.2% | [9]; at 1.2 µM 1% | [9]; at 3.7 µM 1% | [9]; at 11.0 µM 4% | [9]; at 33.0 µM 6% | [9]; at 100.0 µM 25% | [10]; [17] -30% | [10]; [18] 4% | [10]; at 50.0 µM 19.9% | [11]; at 1.2 µM 4% | [11]; at 3.7 µM 4% | [11]; [17] 6% | [11]; at 11.0 µM 1% | [11]; at 33.0 µM 2% | [11]; [18] 2% | [11]; at 50.0 µM 42% | [11]; at 100.0 µM 26% | [12]; at 1.2 µM 1% | [12]; at 3.7 µM -5% | [12]; at 11.0 µM 4% | [12]; at 33.0 µM 11% | [12]; at 100.0 µM 46% | [13]; at 1.2 µM -1% | [13]; at 3.7 µM 1% | [13]; at 11.0 µM -6% | [13]; at 33.0 µM 4% | [13]; at 100.0 µM 46% | [14]; at 1.2 µM -1% | [14]; at 3.7 µM -2% | [14]; at 11.0 µM 2% | [14]; at 33.0 µM 28% | [15]; [17] -1% | [15]; [18] 39% | [15]; at 50.0 µM 68.2% | [16]; at 1.2 µM -1% | [16]; at 3.7 µM -2% | [16]; at 11.0 µM -2% | [16]; at 33.0 µM 16%

O=[N+]([O-])c1ccc(N2CCC(CCCC3CCN(c4ccc([N+](=O)[O-])cc4[N+](=O)[O-])CC3)CC2)c([N+](=O)[O-])c1
inactive: [1]; at 1.2 µM -24% | [1]; at 3.7 µM -17% | [1]; at 11.0 µM -7% | [1]; at 33.0 µM 0% | [1]; at 100.0 µM 20% | [2]; at 1.2 µM -6% | [2]; at 3.7 µM -1% | [2]; at 11.0 µM 5% | [2]; at 33.0 µM 11% | [2]; at 100.0 µM 11% | [3]; at 1.2 µM -6% | [3]; at 3.7 µM -14% | [3]; at 11.0 µM -17% | [3]; at 33.0 µM -4% | [3]; at 100.0 µM 18% | [4]; at 1.2 µM -18% | [4]; at 3.7 µM -4% | [4]; at 11.0 µM 0% | [4]; at 33.0 µM 10% | [5]; at 1.2 µM 7% | [5]; at 3.7 µM 1% | [5]; at 11.0 µM 4% | [5]; at 33.0 µM 12% | [5]; at 100.0 µM 31% | [6]; at 1.2 µM -35% | [6]; at 3.7 µM -27%
active: [4]; at 100.0 µM 77% | [5]; [17] 98% | [5]; [18] 99% | [5]; at 50.0 µM 75%
